Reference: the supplement of paper PMC11732987, “Enantioselective OTUD7B fragment discovery through chemoproteomics screening and high-throughput optimisation” (Communications Chemistry, 2025)

Key:
Experiment in all cases: log2 ratio of Biotin-Ahx-Ub-VS probe labelling (fragment/DMSO); higher = less target engagement (more negative = stronger competition), active = hit call of the paper (q ≤ 0.05, log2 ratio ≤ -1)
Settings in all cases: compound concentration: 200 uM; treatment time: 3 h
USP34 = USP34 (UniProt Q70CQ2)
Chain of USP34 (Q70CQ2 whole entry, the tested form may be a part): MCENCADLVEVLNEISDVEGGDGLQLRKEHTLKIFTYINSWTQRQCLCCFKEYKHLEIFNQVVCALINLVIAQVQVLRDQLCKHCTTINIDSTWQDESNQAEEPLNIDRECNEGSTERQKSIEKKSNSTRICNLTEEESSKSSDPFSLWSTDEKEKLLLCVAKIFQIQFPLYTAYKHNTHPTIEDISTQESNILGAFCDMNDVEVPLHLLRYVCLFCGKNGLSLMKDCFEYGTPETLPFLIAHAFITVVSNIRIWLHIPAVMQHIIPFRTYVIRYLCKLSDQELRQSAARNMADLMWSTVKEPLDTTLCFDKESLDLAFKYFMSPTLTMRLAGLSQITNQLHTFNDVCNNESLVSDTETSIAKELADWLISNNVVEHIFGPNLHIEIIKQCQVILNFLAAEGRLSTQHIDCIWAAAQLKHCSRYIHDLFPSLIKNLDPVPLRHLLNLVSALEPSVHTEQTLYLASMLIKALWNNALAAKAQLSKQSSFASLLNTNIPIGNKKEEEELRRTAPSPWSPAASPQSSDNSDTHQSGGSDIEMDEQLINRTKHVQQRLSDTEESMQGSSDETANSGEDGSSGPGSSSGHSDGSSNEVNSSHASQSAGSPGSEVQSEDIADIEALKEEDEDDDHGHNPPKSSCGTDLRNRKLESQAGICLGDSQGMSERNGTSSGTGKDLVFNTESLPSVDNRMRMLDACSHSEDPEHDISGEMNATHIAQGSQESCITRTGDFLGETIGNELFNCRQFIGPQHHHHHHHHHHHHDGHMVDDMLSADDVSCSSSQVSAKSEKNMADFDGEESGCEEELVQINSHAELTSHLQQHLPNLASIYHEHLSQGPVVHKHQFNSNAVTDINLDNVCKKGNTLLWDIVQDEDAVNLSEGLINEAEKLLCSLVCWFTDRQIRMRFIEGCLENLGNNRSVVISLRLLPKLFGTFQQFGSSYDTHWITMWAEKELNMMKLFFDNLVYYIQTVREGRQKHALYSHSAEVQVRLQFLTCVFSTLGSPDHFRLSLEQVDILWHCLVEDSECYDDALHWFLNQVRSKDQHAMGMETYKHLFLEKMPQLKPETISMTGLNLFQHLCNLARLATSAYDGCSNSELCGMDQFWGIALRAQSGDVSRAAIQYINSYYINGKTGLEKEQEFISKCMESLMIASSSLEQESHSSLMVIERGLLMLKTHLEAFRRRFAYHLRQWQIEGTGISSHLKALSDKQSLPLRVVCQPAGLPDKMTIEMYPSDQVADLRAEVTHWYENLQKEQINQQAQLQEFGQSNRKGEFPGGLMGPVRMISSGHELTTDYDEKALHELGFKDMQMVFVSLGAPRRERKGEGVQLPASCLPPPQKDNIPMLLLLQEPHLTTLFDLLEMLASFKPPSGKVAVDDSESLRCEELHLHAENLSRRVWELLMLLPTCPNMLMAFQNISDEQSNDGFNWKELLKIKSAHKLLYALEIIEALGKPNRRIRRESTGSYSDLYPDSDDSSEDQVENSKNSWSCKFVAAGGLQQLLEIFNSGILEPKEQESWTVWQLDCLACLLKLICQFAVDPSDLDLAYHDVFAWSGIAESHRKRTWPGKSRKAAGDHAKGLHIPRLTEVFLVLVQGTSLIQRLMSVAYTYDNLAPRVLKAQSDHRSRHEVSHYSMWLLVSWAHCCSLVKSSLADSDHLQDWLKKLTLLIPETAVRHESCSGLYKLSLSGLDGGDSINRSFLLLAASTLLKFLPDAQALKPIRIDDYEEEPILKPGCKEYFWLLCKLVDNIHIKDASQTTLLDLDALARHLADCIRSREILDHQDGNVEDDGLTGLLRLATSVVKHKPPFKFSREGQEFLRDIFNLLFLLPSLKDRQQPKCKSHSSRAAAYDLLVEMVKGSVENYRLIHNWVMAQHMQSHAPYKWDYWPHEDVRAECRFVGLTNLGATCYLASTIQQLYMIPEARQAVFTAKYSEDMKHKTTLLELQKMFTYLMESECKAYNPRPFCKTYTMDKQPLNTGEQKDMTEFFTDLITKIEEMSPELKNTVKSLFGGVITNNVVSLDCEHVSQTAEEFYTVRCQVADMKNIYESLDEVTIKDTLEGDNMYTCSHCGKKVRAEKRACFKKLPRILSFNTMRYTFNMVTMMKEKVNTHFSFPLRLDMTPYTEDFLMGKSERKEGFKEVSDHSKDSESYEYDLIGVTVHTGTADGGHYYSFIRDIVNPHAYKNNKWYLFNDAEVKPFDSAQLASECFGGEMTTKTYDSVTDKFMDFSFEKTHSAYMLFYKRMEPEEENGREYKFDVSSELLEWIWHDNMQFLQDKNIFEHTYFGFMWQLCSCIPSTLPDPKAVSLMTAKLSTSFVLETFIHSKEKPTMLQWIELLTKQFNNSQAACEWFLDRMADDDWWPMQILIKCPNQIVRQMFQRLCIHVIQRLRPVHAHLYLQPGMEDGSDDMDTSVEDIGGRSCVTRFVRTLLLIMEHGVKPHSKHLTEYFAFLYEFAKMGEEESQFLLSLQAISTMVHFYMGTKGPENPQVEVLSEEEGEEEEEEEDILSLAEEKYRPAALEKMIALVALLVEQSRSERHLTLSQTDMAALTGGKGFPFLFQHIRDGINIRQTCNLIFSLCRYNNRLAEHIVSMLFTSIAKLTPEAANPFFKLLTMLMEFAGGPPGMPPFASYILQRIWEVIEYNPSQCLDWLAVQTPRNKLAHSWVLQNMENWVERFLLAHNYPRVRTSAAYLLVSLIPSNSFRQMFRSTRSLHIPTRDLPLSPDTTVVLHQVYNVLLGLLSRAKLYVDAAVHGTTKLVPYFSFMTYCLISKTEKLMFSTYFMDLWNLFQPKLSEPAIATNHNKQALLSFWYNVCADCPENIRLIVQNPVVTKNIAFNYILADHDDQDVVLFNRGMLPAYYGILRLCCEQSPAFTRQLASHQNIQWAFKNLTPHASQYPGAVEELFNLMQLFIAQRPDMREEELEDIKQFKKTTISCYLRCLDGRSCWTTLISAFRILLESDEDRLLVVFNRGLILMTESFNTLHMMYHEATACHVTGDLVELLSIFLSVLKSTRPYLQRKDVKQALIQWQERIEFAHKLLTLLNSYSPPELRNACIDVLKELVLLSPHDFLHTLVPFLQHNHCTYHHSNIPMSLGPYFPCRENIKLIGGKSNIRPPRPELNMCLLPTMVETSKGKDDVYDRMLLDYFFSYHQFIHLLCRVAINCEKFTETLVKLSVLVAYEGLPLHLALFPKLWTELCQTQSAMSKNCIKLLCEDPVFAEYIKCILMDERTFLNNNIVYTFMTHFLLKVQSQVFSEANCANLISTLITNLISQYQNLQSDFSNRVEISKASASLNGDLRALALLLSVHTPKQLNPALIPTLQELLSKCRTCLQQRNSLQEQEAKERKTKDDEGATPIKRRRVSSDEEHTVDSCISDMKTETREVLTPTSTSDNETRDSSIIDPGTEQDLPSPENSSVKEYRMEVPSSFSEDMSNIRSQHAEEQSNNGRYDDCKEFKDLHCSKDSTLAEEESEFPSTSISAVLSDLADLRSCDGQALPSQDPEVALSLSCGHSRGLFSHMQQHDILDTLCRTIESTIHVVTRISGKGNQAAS
How it was run: (§1)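 Labelling with Biotin-Ahx-Ub-VS (0.5 µM final, 1 h) followed a 3 h triplicate treatment of HEK293T lysate (495 µg per sample, Tris/CHAPS/IGEPAL buffer with protease inhibitors) with fragment at 200 µM or vehicle. Labelled DUBs were NeutrAvidin-enriched, digested with LysC and trypsin, and run by diaPASEF LC-MS/MS. The values, average log2 fragment/vehicle ratios by unpaired t-test, come from global-median-normalised Spectronaut label-free quantities. Proteins with ≥2 unique peptides were used.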

USP36 = target: T1, USP36 (UniProt Q9P275)
T1 sequence (whole entry): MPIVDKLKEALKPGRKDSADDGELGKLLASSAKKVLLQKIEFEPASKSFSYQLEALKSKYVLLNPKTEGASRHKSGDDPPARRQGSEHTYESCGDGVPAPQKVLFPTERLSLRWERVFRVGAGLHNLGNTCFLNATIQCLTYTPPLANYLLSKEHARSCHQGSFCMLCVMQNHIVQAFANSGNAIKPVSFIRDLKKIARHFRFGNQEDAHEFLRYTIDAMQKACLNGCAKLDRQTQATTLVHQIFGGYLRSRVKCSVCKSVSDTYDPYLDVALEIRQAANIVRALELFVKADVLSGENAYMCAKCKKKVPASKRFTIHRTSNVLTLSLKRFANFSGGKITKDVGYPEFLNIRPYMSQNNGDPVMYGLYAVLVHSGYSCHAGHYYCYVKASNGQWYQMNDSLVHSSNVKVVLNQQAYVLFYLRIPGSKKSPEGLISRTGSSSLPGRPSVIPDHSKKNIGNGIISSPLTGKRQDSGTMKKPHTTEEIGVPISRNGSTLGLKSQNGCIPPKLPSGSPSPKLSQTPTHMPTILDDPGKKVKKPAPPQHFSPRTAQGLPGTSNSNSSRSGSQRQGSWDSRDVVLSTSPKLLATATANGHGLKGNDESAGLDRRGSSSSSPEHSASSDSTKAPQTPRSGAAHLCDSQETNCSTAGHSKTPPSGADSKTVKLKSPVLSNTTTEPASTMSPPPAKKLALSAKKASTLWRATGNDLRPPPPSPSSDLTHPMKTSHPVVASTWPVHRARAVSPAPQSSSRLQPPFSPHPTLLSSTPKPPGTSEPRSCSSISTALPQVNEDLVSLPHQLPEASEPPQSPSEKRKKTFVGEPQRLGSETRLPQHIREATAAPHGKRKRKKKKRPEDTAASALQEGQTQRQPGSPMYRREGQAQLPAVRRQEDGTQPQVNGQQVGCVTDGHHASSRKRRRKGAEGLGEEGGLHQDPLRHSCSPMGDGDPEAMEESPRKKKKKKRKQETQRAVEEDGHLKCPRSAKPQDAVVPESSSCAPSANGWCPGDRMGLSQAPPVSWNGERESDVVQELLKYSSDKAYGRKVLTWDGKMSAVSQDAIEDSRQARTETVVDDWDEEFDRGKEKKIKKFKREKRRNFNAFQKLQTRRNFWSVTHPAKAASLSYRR
How it was run: as §1

USP38 = target: T2, USP38 (UniProt Q8NB14)
T2 sequence (whole entry): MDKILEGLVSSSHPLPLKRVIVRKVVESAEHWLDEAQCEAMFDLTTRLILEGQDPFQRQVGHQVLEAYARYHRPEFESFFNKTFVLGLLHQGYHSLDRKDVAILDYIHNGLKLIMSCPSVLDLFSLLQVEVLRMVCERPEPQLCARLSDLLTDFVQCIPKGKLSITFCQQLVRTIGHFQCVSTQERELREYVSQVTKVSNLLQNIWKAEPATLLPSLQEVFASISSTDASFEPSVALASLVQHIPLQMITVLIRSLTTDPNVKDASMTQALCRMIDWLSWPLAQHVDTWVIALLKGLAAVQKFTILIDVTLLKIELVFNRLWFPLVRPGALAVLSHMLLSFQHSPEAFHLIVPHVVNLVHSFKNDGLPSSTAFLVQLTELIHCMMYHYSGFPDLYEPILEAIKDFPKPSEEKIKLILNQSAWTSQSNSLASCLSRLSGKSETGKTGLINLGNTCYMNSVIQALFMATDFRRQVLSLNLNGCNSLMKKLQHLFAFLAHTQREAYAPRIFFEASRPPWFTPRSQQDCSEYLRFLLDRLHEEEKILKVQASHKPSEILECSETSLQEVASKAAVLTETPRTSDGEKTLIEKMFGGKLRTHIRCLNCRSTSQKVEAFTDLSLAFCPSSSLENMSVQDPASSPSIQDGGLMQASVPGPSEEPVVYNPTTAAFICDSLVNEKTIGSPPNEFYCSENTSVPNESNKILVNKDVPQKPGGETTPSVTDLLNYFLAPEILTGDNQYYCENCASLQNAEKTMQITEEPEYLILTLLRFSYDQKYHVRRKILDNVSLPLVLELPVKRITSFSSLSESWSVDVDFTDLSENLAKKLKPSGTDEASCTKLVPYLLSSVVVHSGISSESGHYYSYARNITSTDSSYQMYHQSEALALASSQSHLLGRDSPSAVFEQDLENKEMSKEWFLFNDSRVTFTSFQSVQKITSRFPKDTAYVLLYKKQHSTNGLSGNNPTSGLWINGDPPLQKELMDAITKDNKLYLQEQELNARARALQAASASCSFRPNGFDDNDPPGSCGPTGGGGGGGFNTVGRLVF
How it was run: as §1

USP39 = target: T3, USP39 (UniProt Q53GS9)
T3 sequence (whole entry): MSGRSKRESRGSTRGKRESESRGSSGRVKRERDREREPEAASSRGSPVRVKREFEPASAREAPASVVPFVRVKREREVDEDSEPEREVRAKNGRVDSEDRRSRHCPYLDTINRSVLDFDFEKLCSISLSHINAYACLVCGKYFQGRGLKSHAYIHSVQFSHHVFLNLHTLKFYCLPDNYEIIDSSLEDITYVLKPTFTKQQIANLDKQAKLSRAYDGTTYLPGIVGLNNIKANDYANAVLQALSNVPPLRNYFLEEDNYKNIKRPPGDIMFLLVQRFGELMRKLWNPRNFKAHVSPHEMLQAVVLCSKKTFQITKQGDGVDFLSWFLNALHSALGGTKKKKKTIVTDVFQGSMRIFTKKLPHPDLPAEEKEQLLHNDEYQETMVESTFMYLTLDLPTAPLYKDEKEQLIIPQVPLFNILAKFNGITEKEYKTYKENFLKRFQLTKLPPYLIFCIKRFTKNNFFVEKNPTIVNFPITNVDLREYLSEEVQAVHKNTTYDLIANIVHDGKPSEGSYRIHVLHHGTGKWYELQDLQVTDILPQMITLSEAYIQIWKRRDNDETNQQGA
How it was run: as §1

USP4 = target: T4, USP4 (UniProt Q13107)
T4 sequence (whole entry): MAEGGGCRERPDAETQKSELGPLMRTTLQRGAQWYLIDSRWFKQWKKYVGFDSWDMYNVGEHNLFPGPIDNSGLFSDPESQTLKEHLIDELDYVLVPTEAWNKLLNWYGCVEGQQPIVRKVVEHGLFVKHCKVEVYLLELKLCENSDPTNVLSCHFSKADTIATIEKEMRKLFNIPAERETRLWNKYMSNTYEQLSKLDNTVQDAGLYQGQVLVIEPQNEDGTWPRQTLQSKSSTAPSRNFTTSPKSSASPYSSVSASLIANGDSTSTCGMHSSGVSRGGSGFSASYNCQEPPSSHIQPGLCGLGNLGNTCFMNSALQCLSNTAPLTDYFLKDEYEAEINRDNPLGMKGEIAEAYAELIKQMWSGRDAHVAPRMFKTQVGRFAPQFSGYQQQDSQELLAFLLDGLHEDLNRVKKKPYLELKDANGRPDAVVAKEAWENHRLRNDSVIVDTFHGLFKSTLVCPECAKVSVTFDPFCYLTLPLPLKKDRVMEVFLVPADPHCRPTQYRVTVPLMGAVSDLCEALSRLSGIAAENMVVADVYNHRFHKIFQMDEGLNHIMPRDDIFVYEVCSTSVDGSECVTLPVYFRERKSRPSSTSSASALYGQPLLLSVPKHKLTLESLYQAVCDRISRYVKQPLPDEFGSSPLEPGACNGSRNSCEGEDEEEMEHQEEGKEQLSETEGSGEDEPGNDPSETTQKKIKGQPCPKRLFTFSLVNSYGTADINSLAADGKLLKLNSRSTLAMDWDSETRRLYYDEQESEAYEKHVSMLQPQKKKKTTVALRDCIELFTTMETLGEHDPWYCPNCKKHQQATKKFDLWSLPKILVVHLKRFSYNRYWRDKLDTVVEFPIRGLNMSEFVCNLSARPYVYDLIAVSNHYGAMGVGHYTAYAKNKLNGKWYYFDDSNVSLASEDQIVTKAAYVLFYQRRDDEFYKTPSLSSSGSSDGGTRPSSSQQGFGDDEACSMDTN
How it was run: as §1

Measured: log2 ratio of Biotin-Ahx-Ub-VS probe labelling

CCC(NC(=O)CCl)c1ccc(Cl)cc1 (stereo not given)
inactive: USP34 -0.142 | USP36 -0.231 | USP38 0.0692 | USP39 0.0269 | USP4 0.0111
